# Data: PubChem BioAssay AID540276 (National Center for Advancing Translational Sciences (NCATS), 2011)
# The campaign covered roughly 300,000 compounds. About 5,400 (1.8%) were called active. Where a call stands in place of a potency, no number is given. Roughly 28% stayed inconclusive and do not appear here. Calls follow the shape of the full dose curve; tested in HEK293 cells. The full list was thinned out, with actives kept by preference. Non-standard residues stand in square brackets, D forms with d. Residues, ends and D or L forms follow the SMILES beside them. ξ: configuration not given here. Ac5c = NC1(C(=O)O)CCCC1; ξS = NC(CO)C(=O)O
# Test: qHTS for inhibitors of binding or entry into cells for Marburg Virus
# Settings: Marburg virus pseudotyped entry inhibition, cell reporter; series mostly up to 37.8 µM
# Potency is read from the fitted curve at half-maximal effect.
row,Compound,Potency
1,Oc1ccc(-n2nnnc2SCc2c(F)cccc2Cl)cc1,inactive
2,COc1ccccc1N1CCC(N2CCN(CC(C)(C)C)C(CCO)C2)CC1 (stereo unspecified),inactive
3,Cc1ccc(-c2csc(NC(=O)Cc3cccs3)n2)cc1C,inactive
4,COc1ccc(N2CC(NS(=O)(=O)c3ccc4ccccc4c3)CC2=O)cc1 (stereo unspecified),inactive
5,CCOC(=O)C(CO)NC(=O)C1(NC(C)=O)CCCC1 (stereo unspecified) (Ac-[Ac5c]-[ξS]-OEt),inactive
6,O=C(c1ccc(NS(=O)(=O)c2ccc3[nH]c(=O)[nH]c3c2)cc1)N1CCCCC1,inactive
7,Cc1cccc2nc(CSc3nc4[nH]ncc4c(=O)n3-c3cccc(Cl)c3)cc(=O)n12,7.31 µM (active)
8,CC(=O)c1c(OCC(=O)N(C)C2CCCCC2)ccc2c(C)cc(=O)oc12,inactive
9,COC(=O)C(C)Sc1nc2c(c(=O)n(C)c(=O)n2C)n1Cc1cccc(C)c1 (stereo unspecified),inactive
10,O=C(N/N=C/c1ccc(O)c2ccccc12)c1cccnc1,inactive
11,O=[N+]([O-])c1ccc(C=Nc2ccc(Cl)cc2Cl)s1,5.8 µM (active)
12,Cc1ccc(OCC(=O)Oc2ccccc2[N+](=O)[O-])cc1,inactive
13,C=CCN1CCN(C(=O)CCCc2ccccc2)CC1,2.51 µM (active)
14,CC(C)(C)NCc1cc(Br)ccc1OC1CCCC1,23.1 µM (active)
15,CCOc1ccc(C(O)Cn2c(=N)n(CCN3CCCCC3)c3ccccc32)cc1 (stereo unspecified),18.3 µM (active)
16,CCOc1ccc(/C=N/NC(N)=S)cc1,inactive
17,Cc1cc(C)c(C)c(S(=O)(=O)Nc2cccnc2)c1C,inactive
18,Cn1c(N)cc(=O)n(C)c1=S,inactive
19,CN1c2ccc(C=O)c3c(C=O)ccc(c23)N(C)C1(C)C,10 µM (active)
20,CCOC(=O)N1CCC(N2Cc3cccc(C(=O)Nc4ccc(S(=O)(=O)N(CC)CC)cc4)c3C2=O)CC1,inactive
21,COc1ccc(-c2nn(-c3ccccc3)cc2/C=C\C(=O)N2CCOCC2)cc1[N+](=O)[O-],inactive
22,CCNc1nc(NCC)nc(N/N=C/c2ccc(O)c(OC)c2)n1,inactive

row,Compound,Potency
1,COc1ccccc1C(=O)Nc1ccc(C)c(S(=O)(=O)N2CCCCC2)c1,8.91 µM (active)
2,CC1CN(C(=O)CCC(=O)NCCCN2CCC(Cc3ccccc3)CC2)c2cc(Cl)ccc2O1 (stereo unspecified),11.2 µM (active)
3,Cc1cc(F)ccc1NC(=S)NCCc1ccccc1,inactive
4,O=C(CN1CCN(C(=O)C2CCCO2)CC1)Nc1c(Cl)cccc1Cl (stereo unspecified),inactive
5,CCN(CC)S(=O)(=O)c1cc(C(=O)Nc2cc(S(=O)(=O)N3CCOCC3)ccc2N2CCCC2)ccc1F,inactive
6,Cc1ccc(NC(=O)COc2coc(CN3CCc4ccccc4C3)cc2=O)cc1Cl,inactive
7,COc1cccc2sc(NNC(=O)c3nc4ccccc4s3)nc12,inactive
8,CCCCN1C2CCC1CC(OC(c1ccc(F)cc1)c1ccc(F)cc1)C2 (stereo unspecified),3.55 µM (active)
9,Cc1ccc(-c2cn3cc(C)ccc3n2)cc1,0.316 µM (active)
10,COc1ccc(CC(=O)Nc2nc(-c3ccc(F)c(F)c3)cs2)cc1OC,10 µM (active)
11,Cc1ccccc1NC(=S)N(CCCN1CCOCC1)Cc1cccs1,inactive
12,CCOc1cc(N2CCOCC2)c(OCC)cc1NC(=O)COc1cccc(Cl)c1,inactive
13,Cc1ccc(NC(=O)CSc2nnc(CNC(=O)c3ccccc3F)o2)cc1Cl,inactive
14,O=C(COC(=O)c1ccc(Br)o1)NC12CC3CC(CC(C3)C1)C2,inactive
15,Cc1ccc(C)c(NC(=O)C2CCCN2C(=O)OC(C)(C)C)c1 (stereo unspecified),inactive
16,COc1ccc(S(=O)(=O)N2CCN(CC(=O)N3c4ccccc4CC3C)CC2)cc1OC (stereo unspecified),inactive
17,O=C(c1ccc2c(c1)N(Cc1ccccc1)C(=O)c1ccccc1S2(=O)=O)N1CCCC1,inactive
18,Fc1ccc2[nH]c3c(N4CCN(Cc5ccc6c(c5)OCO6)CC4)ncnc3c2c1,8.91 µM (active)
19,COc1cccc(-n2c(N)cc(=O)nc2SCC(=O)Nc2cc(C)on2)c1,inactive
20,Cc1cccc(NS(=O)(=O)c2ccc([N+](=O)[O-])cc2)n1,inactive
21,O=C(COC(=O)Cc1c[nH]c2ccccc12)NCCc1ccccc1,inactive
22,Cc1ccc(S(=O)(=O)NCC(=O)Nc2ccc3c(c2)OCCO3)cc1,inactive

row,Compound,Potency
1,CCOC(=O)C1(Cc2ccccc2C)CCCN(C(=O)CCc2c(C)noc2C)C1 (stereo unspecified),inactive
2,O=C(NC1(C(F)(F)F)N=C(c2ccccc2)N(C2CCCCC2)C1=O)c1ccccc1F (stereo unspecified),inactive
3,C=CCn1c(=O)n(C)c2c(=O)n(C)c(=O)n(C)c21,inactive
4,CN1CCN(c2cc(N3CCNCC3)ccc2[N+](=O)[O-])CC1,5.01 µM (active)
5,CN(C)c1ccc(CSc2ccccc2)cc1,inactive
6,Cc1ccccc1N(C(=O)CNC(=O)c1cccs1)C(C(=O)NC1CCCC1)c1ccncc1 (stereo unspecified),inactive
7,COc1cc(/C=N/Nc2nc3ccccc3s2)ccc1O,10 µM (active)
8,c1ccc(C(CN2CCCCC2)c2ccccc2)cc1,inactive
9,Cc1ccc(-n2c(-c3ccc([N+](=O)[O-])cc3)nc3ccccc3c2=O)cc1,inactive
10,Cc1ccccc1-n1cc(CNC(=O)C2CCC(=O)N(C3CC3)C2)cn1 (stereo unspecified),inactive
11,COc1cc(C(=O)NCC(=O)NCCSc2ccc(Br)cc2)cc(OC)c1OC,inactive
12,O=C(Nc1ccccc1)C1CCN(C(=O)c2ccc(Br)cc2)CC1,inactive
13,CC(C)c1ccc(S(=O)(=O)N2CCN(C(=O)CN3C(=O)NC(C)(c4ccccc4)C3=O)CC2)cc1 (stereo unspecified),inactive
14,CCOC(=O)c1cc(S(=O)(=O)NCCc2ccc(OC)c(OC)c2)cn1C,inactive
15,O=C1COc2ccc(C(=O)COC(=O)CCOc3ccccc3)cc2N1,inactive
16,Oc1ccc2ccccc2c1C=Nc1ccccc1,inactive
17,C/C(CC(=O)Nc1ccc(C)cc1C)=N\NC(=O)C(C)C,inactive
18,CC(C)c1ccc(/C=C/C(=O)NCCCN2CCOCC2)cc1,inactive
19,Cc1ccc(S(=O)(=O)N(CC(=O)NCc2ccco2)c2ccccc2C)cc1,inactive
20,COc1ccccc1CN1CCNC(=O)C1CC(=O)N(C)CC1CCOCC1 (stereo unspecified),inactive
21,NC(=O)C1(N2CCCC2)CCN(Cc2ccccc2)CC1,inactive
22,O=C1c2cccc3c([N+](=O)[O-])ccc(c23)C(=O)N1CC1CCCO1 (stereo unspecified),23.1 µM (active)

row,Compound,Potency
1,CCC(=O)N(Cc1ccccc1)c1ccccn1,inactive
2,Cc1cc(C)c2cc(CN(Cc3nnnn3Cc3ccc(F)cc3)C3CCCC3)c(=O)[nH]c2c1,inactive
3,CCCCn1c(N)c(N(CCC(C)C)C(=O)CC2OC(=O)c3ccccc32)c(=O)[nH]c1=O (stereo unspecified),inactive
4,Cc1nn(-c2ccccc2)c(C)c1NC(=O)COc1ccc(Cl)cc1Cl,11.6 µM (active)
5,CCOc1ccc2[nH]c(=O)c(CN(Cc3nnnn3Cc3ccccc3)CC3CCCO3)cc2c1 (stereo unspecified),inactive
6,COc1ccccc1CNC(=O)c1ccc(N(C)S(=O)(=O)c2ccc(C)cc2)cc1,inactive
7,CC(C)C1CCCCC1NC(=O)CN1C(=O)C2=C(CCCC2)C1=O (stereo unspecified),inactive
8,CCOc1cc(CNn2c(C)nnc2SCC(=O)NC(C)(C)C)ccc1OCC(=O)NC(C)(C)C,inactive
9,CCCC(=O)Nc1ccc(C(=O)N/N=C/c2ccc[nH]2)cc1,7.08 µM (active)
10,Cc1ccc2nc(Nc3ccccc3O)nc(-c3ccccc3)c2c1,inactive
11,Cc1cccc(N(Cc2ccccc2)C(=O)c2cc(S(=O)(=O)N3CCOCC3)ccc2F)c1,inactive
12,O=S(=O)(Nc1ccccc1)c1ccc(NS(=O)(=O)c2cccs2)cc1,inactive
13,Cc1ccc(-c2noc(CCC(N)=O)n2)cc1,inactive
14,COc1cc(/C=N\Nc2nc(-c3cccs3)c(NC(C)=O)s2)ccc1O,inactive
15,O=C(CSc1nnc(N2CCOCC2)n1-c1cccc(F)c1)N1CCN(c2ccccn2)CC1,inactive
16,COc1ccc(C2=NC3(CCCCC3)N(CC(=O)Nc3ccc(C(C)C)cc3)C2=O)cc1,11.2 µM (active)
17,CCCN1CCN(C(=O)CCCNC(=O)c2ccc(Cl)cc2)CC1,inactive
18,S=c1[nH]nc(-c2ccco2)n1/N=C/c1ccccc1,inactive
19,COCCn1c(C)cc(C2=NNC(=Nc3ccc(F)cc3)SC2)c1C,inactive
20,Cc1ccc2cc(CN(c3ccc(C)c(C)c3)S(C)(=O)=O)c(=O)[nH]c2c1,10 µM (active)
21,CCN(CC)CCn1c2ccc(Cl)cc2c2nc(C)sc21,inactive
22,CC1CC(C)CN(CC(=O)Nc2ccc(S(N)(=O)=O)cc2)C1 (stereo unspecified),inactive

row,Compound,Potency
1,Cc1ccc(C(=O)NNC(=O)c2ccncc2)cc1S(=O)(=O)N1CCCCC1,inactive
2,O=C(NCC(=O)N1CCN(c2ccccc2F)CC1)c1cccs1,inactive
3,Cc1ccc(/C=N/NC(=O)COc2ccccc2-c2ccccc2)cc1,1.3 µM (active)
4,CCc1noc(C)c1C(=O)N1CCCC(N2CCN(c3ccc(F)cc3)CC2)C1 (stereo unspecified),inactive
5,COc1ccc(C(=O)CC(=O)c2ccc(C)cc2)c(O)c1,inactive
6,O=C(COc1ccc([N+](=O)[O-])cc1Cl)Nc1ccc2[nH]c(=O)[nH]c2c1,inactive
7,COc1cc(/C=N/NC(=O)c2ccccc2)ccc1OS(=O)(=O)c1ccccc1,9.2 µM (active)
8,COc1ccc(N(CC(=O)NCc2ccc(F)cc2)C(=O)CCC(=O)Nc2nccs2)cc1,inactive
9,COc1ccc(Oc2c(Cl)cnn(-c3ccccc3)c2=O)cc1,10 µM (active)
10,COc1cccc([C@@H]2Oc3ccc(OC)cc3C(=O)[C@@H]2OC(=O)Nc2cc(OC)c(OC)c(OC)c2)c1,inactive
11,CN(Cc1ccccc1)C(=O)C(=O)c1cn(CC(=O)N2CCCC2)c2ccccc12,inactive
12,COc1ccc(C(C(=O)NCC2CCCO2)N(C(=O)Cn2nnc3ccccc32)c2ccc(NC(C)=O)cc2)cc1OC (stereo unspecified),inactive
13,COC(=O)Cc1nc2c(N)nc(N)nc2[nH]c1=O,inactive
14,COc1ccc(-c2[nH]ncc2CN(C)Cc2cccnc2)c(F)c1,inactive
15,O=C(CNC(=O)C1COc2ccccc2O1)N/N=C/c1cc(Br)c(O)c(Br)c1 (stereo unspecified),inactive
16,COc1ccc(-c2csc(NC(=O)COC(=O)Cc3ccc(Cl)cc3Cl)n2)cc1,inactive
17,CCN1CCN(c2nc(Nc3cccc(F)c3)nc(N)c2[N+](=O)[O-])CC1,12.6 µM (active)
18,C=CCOc1cccc(CNCc2cccnc2)c1,inactive
